# Compound activity as filed in PubChem.
# CYP2C19 inhib: blockers of cytochrome P450 2C19 activity – biochemical, luminescence, ADME assay, primary screen | CYP2C19 Supersomes, luciferin-H EGE luminescence, 30 min | inhibition, % at 5 µM | hit rate 21% among 96,000 | AID 778, 2007;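 active = CYP2C19 inhibition above a set limit at 5 µM in the primary screen, cut at about 50% in these data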;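 also: plate controls were negative control wells for no effect and 2.5 mM tranylcypromine positive control for full effect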
# CYP2C9 activ: human CYP2C9 activators, primary screen, biochemical, luminescence; Cytochrome P450 2C9 (Homo sapiens), P11712; recombinant CYP2C9, luciferin-H conversion; stronger effect = higher value; factor 1 = untreated enzyme, 0 = blocked; activation factor at 5 µM; hit rate 1.4% among 96,000;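 active = activation factor of 2 or more for CYP2C9 at a 5 µM dose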;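 also: 0 = sulfaphenazole-blocked wells and 1 = vehicle-only wells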
# Target sequence (P11712 whole entry, looked up): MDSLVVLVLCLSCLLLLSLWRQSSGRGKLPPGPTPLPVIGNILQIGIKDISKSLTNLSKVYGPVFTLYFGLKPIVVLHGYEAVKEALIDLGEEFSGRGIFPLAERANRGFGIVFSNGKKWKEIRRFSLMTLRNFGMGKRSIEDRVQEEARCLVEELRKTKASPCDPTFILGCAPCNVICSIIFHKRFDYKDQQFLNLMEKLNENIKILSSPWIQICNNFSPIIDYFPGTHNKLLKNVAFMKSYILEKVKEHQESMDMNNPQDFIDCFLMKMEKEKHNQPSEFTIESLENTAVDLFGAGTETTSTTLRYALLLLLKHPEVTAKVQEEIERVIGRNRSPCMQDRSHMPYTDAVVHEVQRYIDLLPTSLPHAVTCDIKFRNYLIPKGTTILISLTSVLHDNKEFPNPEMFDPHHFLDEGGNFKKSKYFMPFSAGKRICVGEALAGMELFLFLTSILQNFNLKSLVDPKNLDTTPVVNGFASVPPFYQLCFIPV
# PostGolgi yeast: phenotypic screen on post-Golgi transport, primary screen | post-Golgi transport phenotypic cell assay | inhibition, % at 10 µM | hit rate 0.9% among 98,000 | AID 739, 2007;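 also: yeast cells grown in 1536-well plates; yeast grown about 18 h at 30C before absorbance read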
# PostGolgi ctrl: growth inhibition of yeast control strain, primary screen, counter-screen for post-Golgi transport modulator project | AID 738, 2007 | efflux-deficient yeast background strain, growth absorbance A615, 16 h | hit rate 5% among 98,000 | inhibition, % at 10 µM
# CYP2C9 inh: blockers of cytochrome P450 2C9 activity – biochemical, luminescence, ADME assay, primary screen. CYP2C9 Supersomes, luciferin-H conversion. P11712. hit rate 20% among 96,000. AID 777, 2007. inhibition, % at 5 µM;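 active = blocking of liver enzyme CYP2C9 beyond about 50% at 5 µM, limit read from the data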
# CYP2C19 act: human CYP2C19 activators, primary screen, biochemical, luminescence; AID 1025, 2008; 96,000 tested, under 10 active; recombinant CYP2C19, luciferin-H EGE luminescence; stronger effect = higher value; 0 = fully inhibited enzyme, 1 = untreated enzyme; activation factor at 5 µM;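 active = activation factor of at least 2 at 5 µM in the primary screen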;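 also: 0 = wells with 2.5 mM tranylcypromine and 1 = vehicle-only wells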
# The depositor's hits bear a star; / = no result shown. The list is not random: actives were taken first. Their share in the collection is about 32%. Rule as the data show it, unless noted: active = inhibition above about 30%; inactive = the rest.
SMILES,CYP2C19 inhib,CYP2C9 activ,PostGolgi yeast,PostGolgi ctrl,CYP2C9 inh,CYP2C19 act
Cc1cc(S(=O)(=O)N2CCN(c3ncccn3)CC2)ccc1-n1cnnn1,/,/,8.0,-0.2,/,/
COc1cccc(Cn2cccc(NC(=O)Nc3ccc(C#N)cc3)c2=O)c1,6.3,1,0.5,28.4,1.6,0.9
Cc1cc(C)cc(NC(=O)CN(C)S(=O)(=O)c2cccc3nsnc23)c1,37.4,0.5,-0.5,10.9,54.5*,0.6
O=C(NCn1ccc(=O)[nH]c1=S)c1ccccc1,4.9,1,-1.0,2.9,-1.4,1
CC1=C(C(=O)OC2CCCCCCC2)C(c2cc3c(cc2Br)OCO3)CC(=O)N1 (stereo unspecified),75.3*,0.2,4.7,42.6*,84.7*,0.2
c1ccc2cc(CN3CCOCC3)ccc2c1,36.2,1.2,-2.4,9.0,-15.8,0.6
O=C(NCC1CCCO1)[C@@H]1CSC2c3ccccc3C(=O)N21 (stereo partly specified),14.5,0.8,-0.9,12.1,22.3,0.9
O=C(Cn1nnc(-c2ccncc2)n1)Nc1ccc2c(c1)CCC2,91.0*,0.2,-6.0,2.8,75.1*,0.1
CCOc1ccc(S(=O)(=O)Nc2ccc(S(=O)(=O)N3CCOCC3)cc2)cc1,22.3,0.4,1.4,4.4,60.1*,0.8
Cc1ccc(C(=O)C(C)OC(=O)c2n[nH]c(=O)c3ccccc23)cc1 (stereo unspecified),67.5*,0.2,-2.6,5.5,84.4*,0.3
CCCNc1nc2c(c(=O)[nH]c(=O)n2C)n1CCC(C)C,9.6,0.5,3.4,6.1,49.2,0.9
COC(=O)C1=C(C)NC(=O)CC1c1cc2c(cc1Br)OCO2 (stereo unspecified),81.7*,0.3,-6.1,3.6,71.4*,0.2
O=C(NCCCn1ccnc1)c1ccccc1NS(=O)(=O)c1ccc(F)c(F)c1,99.2*,0,-4.6,11.2,99.5*,0
N#Cc1c(-c2ccccc2)ccnc1Oc1ccccc1,52.6*,0.8,-6.3,7.8,23.5,0.5
O=C1CCCc2nn(-c3ccccc3)c(-c3ccncc3)c21,6.8,0.8,2.3,1.6,17.5,0.9
COc1ccc(C)cc1S(=O)(=O)N(C)CC(=O)Nc1ccc2c(c1)OCO2,58.0*,0.1,6.6,-0.1,85.9*,0.4
CCOc1nc(-c2ccncc2)nc2ccccc12,/,/,5.0,34.5*,/,/
CC(SC1=NCCS1)C(=O)Nc1nnc(-c2ccc(Br)cc2)s1 (stereo unspecified),-18.3,0.4,3.5,19.4,56.7*,1.2
CCOc1ccc(/C=N/N(C)c2ccccc2)cc1OC,12.1,1.1,-4.4,26.5,-7.9,0.9
CCCCNC(c1ccccc1)c1ccncc1 (stereo unspecified),70.0*,0.6,-6.1,5.6,44.6,0.3
CCC(C)NC(=O)c1ccc(COc2ccccc2Cl)cc1 (stereo unspecified),12.5,0.9,-6.1,9.2,7.0,0.9
COCCCNC(=O)c1cc2c(=O)n(C)c3ccccc3c2n1C,-4.2,0.8,21.9,38.8*,16.0,1
O=C(Nc1cc(C(F)(F)F)ccc1N1CCOCC1)c1cncc(Br)c1,18.3,1,6.8,25.8,1.7,0.8
CCOC(=O)c1sc(NC(=O)COC(=O)c2ccco2)nc1C,-0.8,0.8,4.8,16.3,20.0,1
NC(=O)c1ccccc1NC(=O)/C=C/c1cccc(Cl)c1,12.7,1.7,5.0,27.4,-71.9,0.9
SMILES,CYP2C19 inhib,CYP2C9 activ,PostGolgi yeast,PostGolgi ctrl,CYP2C9 inh,CYP2C19 act
C=CCSc1nc2ccccc2n1C(=O)/C=C/c1cc(OC)c(OC)c(OC)c1,54.9*,0.2,2.7,38.4*,77.8*,0.5
COc1ccc(NC(=S)NCc2ccco2)cc1,32.1,0.9,-2.4,28.1,7.3,0.7
O=C(CS(=O)(=O)Cc1ccccc1)NCc1ccc2c(c1)OCO2,1.2,1,2.6,10.5,-2.6,1
COc1cc(C(=O)Nc2ccc(-c3nc4cc(C)ccc4o3)c(O)c2)cc(OC)c1OC,22.9,0.7,-5.6,8.1,30.8,0.8
CCOC(=O)CC(C#N)c1c[nH]c2ccccc12 (stereo unspecified),70.2*,1.5,-2.1,2.4,-50.9,0.3
O=c1c2c(nc3nc(Cc4ccccc4)[nH]n13)CCC2,8.4,0.6,4.0,5.6,39.2,0.9
COc1ccc(CNC(=O)C2CC(=O)N(c3ccc(OCC(=O)N4CCCCC4)cc3)C2)cc1 (stereo unspecified),32.2,0.5,-4.2,-0.9,47.3,0.7
O=C1CCSc2ccc(Cl)cc2N1Cc1ccccc1,66.4*,0.8,-3.2,-1.6,22.6,0.3
Cc1nn(CC(=O)Nc2ccccc2)c(=O)c2ccccc12,73.0*,0.6,-0.6,13.1,38.3,0.3
O=S(=O)(c1ccccc1C(F)(F)F)N1CCN(S(=O)(=O)c2ccccc2C(F)(F)F)CC1,17.8,0.5,-2.4,-2.4,45.8,0.8
O=C(CSc1nc2ccccc2o1)Nc1nc2ccc(Br)cc2s1,94.3*,0.2,11.1,-5.4,80.6*,0.1
CCn1nc(C(=O)OCC(=O)NCCN2C(=O)CSC2=O)c2ccccc2c1=O,-7.9,1.1,25.1,-2.8,-9.0,1.1
COc1ccc(-n2c(C)c(C(C)=O)c(C(C)=O)c2C)cc1OC,67.6*,1,7.5,2.9,-0.5,0.3
CCN1CCN(c2nc(-c3ccncc3)nc3ccccc23)CC1,51.0*,0.7,8.3,5.6,30.1,0.5
Cc1csc(NC(=O)Cc2nn(C)c(=O)c3ccccc23)n1,-7.4,0.8,-0.8,-3.0,16.2,1.1
COc1ccc(OC)c(CCNC(=O)CC2Oc3ccc(C)cc3NC2=O)c1 (stereo unspecified),21.0,0.8,-5.0,1.5,15.7,0.8
O=C(Nc1ccccc1C(=O)N1CCOCC1)c1ccncc1,-10.2,1.1,-4.2,10.8,-9.2,1.1
Cc1cccc(NC(=O)C2(c3ccc([N+](=O)[O-])cc3)CCCC2)c1,78.5*,0.6,-8.4,7.6,39.4,0.2
CCOC(=O)/C(N=Nc1c(Br)cc(Br)cc1Br)=C(\C)O,17.7,0.8,12.2,11.9,22.2,0.8
COc1ccc(NC(=O)N2CCn3c2nc2ccccc23)cc1,48.6,0.3,-5.9,28.6,70.8*,0.5
CCOc1ccc(NC(=O)c2ccccc2OC)cc1,3.1,3.3*,2.1,-9.2,-226.8,1
Cc1occc1-c1nnc(SCC(=O)Nc2ccc3c(c2)OCO3)n1CC1CCCO1 (stereo unspecified),47.7,0.4,-4.3,0.0,60.2*,0.5
